Source: the OligoGym collection

Target: LASP1
Experiment: pooled miR-30 sensor sort-seq; sequence = guide strand
Conditions: shRNA
Note: reference of the scale not given here.

Question: TATTTTATATTACTGATCTGGT was tested. Which sensor-assay potency score (higher = more potent) did it give?
Answer: -0.425

Question: How did the sensor-assay potency score (higher = more potent) turn out when ATGTTCAGTGTCATCTTGCAGG was run?
Answer: -1.2

Question: With TATATTACTGATCTGGTCCTGG as the sequence, how does the sensor-assay potency score (higher = more potent) read?
Answer: 0.21

Question: TTCAGTGTCATCTTGCAGGTCT was tested. Which sensor-assay potency score (higher = more potent) did it give?
Answer: 0.744

Question: TTATATTACTGATCTGGTCCTG was tested. Which sensor-assay potency score (higher = more potent) did it give?
Answer: 0.57

Question: With TTGCAGTAGGGCTTCTTCTCGT as the sequence, how does the sensor-assay potency score (higher = more potent) read?
Answer: -0.401

Question: Which sensor-assay potency score (higher = more potent) does the source give for TTTATGCCAGAACTTATCCAGA here?
Answer: -1.03

Question: TACACGATCTTGCCGCACCGGG was tested. Which sensor-assay potency score (higher = more potent) did it give?
Answer: -1.34

Question: TACGCTGAAACCTTTGCCCTTG was tested. Which sensor-assay potency score (higher = more potent) did it give?
Answer: 0.0341

Question: For TTCATGTTCAGTGTCATCTTGC, which sensor-assay potency score (higher = more potent) is on record?
Answer: 0.197

Question: For TTGTAGCGCACCTGACTCTGGA, which sensor-assay potency score (higher = more potent) is on record?
Answer: -0.666

Question: How did the sensor-assay potency score (higher = more potent) turn out when TTTTATATTACTGATCTGGTCC was run?
Answer: -0.194

Target: LASS1
Experiment: as above
Conditions: shRNA

Question: With TAGAAGAGAAACTTCCAAGCGC as the sequence, how does the sensor-assay potency score (higher = more potent) read?
Answer: 0.296

Question: How did the sensor-assay potency score (higher = more potent) turn out when TTGAAGTAAATGTTGAGCTTGG was run?
Answer: 0.853

Question: Which sensor-assay potency score (higher = more potent) does the source give for TAGCGTAGCGTAGATGGAGTGG here?
Answer: -0.207

Question: With TCGTAGAAGACAGATGGTGGGT as the sequence, how does the sensor-assay potency score (higher = more potent) read?
Answer: -0.363

Question: How did the sensor-assay potency score (higher = more potent) turn out when TGTCCATGTATAGCGTAGCGTA was run?
Answer: -1.61

Question: With TGGAGCAGCATGACCACCGAGT as the sequence, how does the sensor-assay potency score (higher = more potent) read?
Answer: -1.27

Question: Which sensor-assay potency score (higher = more potent) does the source give for TTGAAGAAGAAGTAGAAGGGGA here?
Answer: 0.612

Question: Which sensor-assay potency score (higher = more potent) does the source give for TAGGCACTGTAGCTCCAGCTGC here?
Answer: -1.01

Question: TAGAGGCGGAACCAGAACCAGC was tested. Which sensor-assay potency score (higher = more potent) did it give?
Answer: -1.74

Question: With TAGTCGGTGCCAAACAGCAGGT as the sequence, how does the sensor-assay potency score (higher = more potent) read?
Answer: -1.18

Question: TATAGCGTAGCGTAGATGGAGT was tested. Which sensor-assay potency score (higher = more potent) did it give?
Answer: -0.396

Question: For AAACTTCCAAGCGCTCTCGGGC, which sensor-assay potency score (higher = more potent) is on record?
Answer: -0.904

Target: LCE2C
Experiment: as above
Conditions: shRNA

Question: AGACTGCAGGGAAACATGGAGC was tested. Which sensor-assay potency score (higher = more potent) did it give?
Answer: -2.06

Question: Which sensor-assay potency score (higher = more potent) does the source give for TCACTCTCACAGCAGTCGGGGC here?
Answer: -1.13

Question: For TCAGGGAGCAGCCACCAGCCCC, which sensor-assay potency score (higher = more potent) is on record?
Answer: -1.78

Question: With TGGTGGCTCAGGGAGCAGCCAC as the sequence, how does the sensor-assay potency score (higher = more potent) read?
Answer: -2.45

Question: How did the sensor-assay potency score (higher = more potent) turn out when CACAGCAAGAAGAGACTGCAGG was run?
Answer: -2.53

Question: AGCAAGAAGAGACTGCAGGGAA was tested. Which sensor-assay potency score (higher = more potent) did it give?
Answer: -0.624

Question: TTCACTCTCACAGCAGTCGGGG was tested. Which sensor-assay potency score (higher = more potent) did it give?
Answer: -0.831

Question: How did the sensor-assay potency score (higher = more potent) turn out when CTGCAGGGAAACATGGAGCTGG was run?
Answer: -1.34

Question: How did the sensor-assay potency score (higher = more potent) turn out when ACACTTGGGAGGACACTTGGGA was run?
Answer: 0.0104

Target: LCN1
Experiment: as above
Conditions: shRNA

Question: How did the sensor-assay potency score (higher = more potent) turn out when TGTTCTTGGGGTCTCTGCCCAC was run?
Answer: -1.02

Question: How did the sensor-assay potency score (higher = more potent) turn out when TTGGCTTCCAGGTTGCCCCCTT was run?
Answer: -0.189

Question: For TTCATCTCAGGGAACTCCCTGT, which sensor-assay potency score (higher = more potent) is on record?
Answer: 0.622

Question: How did the sensor-assay potency score (higher = more potent) turn out when ATCCTGAATCTCCTCGTCTGAG was run?
Answer: -1.24

Question: How did the sensor-assay potency score (higher = more potent) turn out when ATGCTCTCCGTGCTGAGTCCGC was run?
Answer: -1.5
